For assay [1], the target named is Thyrotropin receptor (Homo sapiens) (UniProt P16473). Kind of assay: qHTS assay to identify small molecule antagonists of the thyroid stimulating hormone receptor (TSHR) signaling pathway (AID 1259385; calls by dose curve; also: nearly all actives have a fitted effect of over 20% in size). The method, boiled down: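 TSHR-HEK293 cells were plated and held 18 h at 37C/5% CO2, then given compound plus Ro20-1724 and stimulated with TSH at 1.5 ng/mL final. After 30 min at room temperature, cAMP was detected with cAMP-d2/anti-cAMP-cryptate (1 h) by fluorescence.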
(In general: Quantitative high-throughput screening tests each substance at several concentrations.)

The nature of assay [2]: qHTS assay to identify small molecule agonists of the estrogen receptor alpha (ER-alpha) signaling pathway in the presence of an antagonist - cell viability counter screen (AID 1259386).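 Also: cells exposed to compounds for 22 h at 37 °C before the viability read; nearly all actives have a fitted effect of over 30% in size.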 Also: potency is read from the fitted curve at half-maximal effect. In a few lines: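 Using estrogen-depleted VM7Luc4E2 cells, the 15-concentration compound series was applied together with 10.0nM ICI-182,780 and incubated 22hr at 37C/5% CO2. Cell viability was then scored by CellTiter-Fluor.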

For assay [3], the target named is Progesterone receptor (Homo sapiens) (UniProt P06401). Kind of assay: qHTS assay to identify small molecule agonists of the progesterone receptor (PR) signaling pathway (AID 1346784; calls by dose curve; also: nearly all actives have a fitted effect of over 30% in size). In a few lines: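 Agonist mode, quantitative HTS format in a HEK 293T line expressing a UAS-controlled beta-lactamase reporter; 16 hr compound exposure at 37C in 2% charcoal-stripped FBS, then LiveBLAzer B/G FRET fluorescence.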

Assay [4] shares this target. Kind of assay: qHTS assay to identify small molecule antagonists of the progesterone receptor (PR) signaling pathway (AID 1346795; active = well fitted inhibition curve with a large enough effect in the signal ratio in the repeat runs, not every such curve was filed as active; the % refers to the signal ratio). In a few lines:
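HEK293T PR-UAS-bla reporter cells in charcoal-stripped serum (2%) received compound after a 6 hr settling period, followed by R5020 agonist at 1 nM final; 16 hr incubation preceded the FRET substrate step and fluorescence measurement.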

The nature of assay [5]: qHTS assay to identify small molecule agonists of the progesterone receptor (PR) signaling pathway - cell viability counter screen (AID 1346799; calls by dose curve; also: nearly all actives have a fitted effect of over 45% in size). The method, boiled down:
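Counter screen for cytotoxicity: compound-treated PR-UAS-bla HEK293T cells (16 hr, 37C, 5% CO2) were assayed with CellTiter-Glo, luminescence measured after 30 min at room temperature.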

The nature of assay [6]: qHTS assay to identify small molecule antagonists of the TGF-beta/Smad signaling pathway - cell viability counter screen (AID 1346824). Also: nearly all actives have a fitted effect of over 50% in size. The method, boiled down: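 SBE-bla HEK 293T cells were plated overnight at 37 C, then given compounds in DMSO plus TGF-beta1 (added as 0.25 ng/mL solution) for 5 hr. After the bla read, CellTiter-Glo was added to the same wells and luminescence read after 30 min at room temperature.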

Assay [7] in a line: qHTS assay to identify small molecule agonists of the TGF-beta/Smad signaling pathway - cell viability counter screen (AID 1346829). Also: top concentration of the series differs between compounds; nearly all actives have a fitted effect of over 45% in size. In a few lines: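 Same-well cytotoxicity: CellTiter-Glo added after the 2 hr room-temperature beta-lactamase substrate step, luminescence measured 30 min later; cells had 5 hr of compound at 37 C.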
Assay [8] is described as follows: qHTS assay to identify small molecule agonists of the TGF-beta/Smad signaling pathway (AID 1346859; active = well fitted activation curve with a large enough effect in the signal ratio in the repeat runs, not every such curve was filed as active; the % refers to the signal ratio; also: series mostly up to about 77 µM). In a few lines:
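Smad-responsive beta-lactamase reporter cells (HEK 293T) received compounds from DMSO stocks after overnight attachment, were incubated 5 hr, then treated 2 hr with FRET substrate before dual-emission fluorescence measurement (405 nm excitation).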

The target of assay [9] is Thyrotropin-releasing hormone receptor (Homo sapiens) (UniProt P34981). Description: qHTS assay to identify small molecule antagonists of the thyrotropin-releasing hormone receptor (TRHR) signaling pathway (AID 1346877; active = well fitted inhibition curve with a large enough effect in the repeat runs, not every such curve was filed as active; also: series mostly up to about 51 µM). The method, boiled down: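 Calcium signal in dye-loaded TRHR/HEK293 cells; compounds added 5 min before TRH (1 nM final); fluorescence monitored 3 min at 1 s steps.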

Assay [10] has the same target. Kind of assay: qHTS assay to identify small molecule agonists of the thyrotropin-releasing hormone receptor (TRHR) signaling pathway (AID 1346891; calls by dose curve;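 also: HEK293 cells expressing TRHR with calcium dye readout; series mostly up to about 58 µM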). The method, boiled down:
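Agonist-mode calcium mobilisation screen: TRHR-transfected HEK293 cells cultured overnight (18 h), dye-loaded for 2 h at 37 °C, exposed to compounds, and monitored by fluorescence for 3 min.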

Assay [11] is described as follows: Human pregnane X receptor (PXR) small molecule agonists, qHTS cell viability counter screen (AID 1346977). Also: nearly all actives have a fitted effect of over 50% in size. The method, boiled down:
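Measures live-cell protease fluorescence (CellTiter-Fluor) in PXR-Luc HepG2 cells treated 24hr with compounds at 37C. Cells had 5hr to attach before pin transfer of DMSO solutions.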

Assay [12] is described as follows: Caspase-3/7 induction in HepG2 cells by small molecules, qHTS assay (AID 1346978). Also: nearly all actives have a fitted effect of over 15% in size. The method, boiled down:
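Wild-type HepG2 cells (2,000/well) were settled 5 h at 37 C, 5% CO2, then exposed to compounds in DMSO for 17 h. Caspase-3/7 activity was read by luminescence 30 min after adding Caspase-Glo 3/7 reagent at room temperature.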

Assay [13] is described as follows: Caspase-3/7 induction in CHO-K1 cells by small molecules, qHTS cell viability counter screen (AID 1346979). Also: nearly all actives have a fitted effect of over 35% in size. Also: potency is read from the fitted curve at half-maximal effect. In a few lines:
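In the same wells as the caspase read, viability of compound-treated wild-type CHO-K1 cells was assessed using CellTiter-Fluor, added after 16hr at 37C and measured by fluorescence following 1hr further incubation.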

Assay [14] is described as follows: Caspase-3/7 induction in CHO-K1 cells by small molecules, qHTS assay (AID 1346980). Also: nearly all actives have a fitted effect of over 15% in size. The method, boiled down: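 Wild-type cells were seeded at 1,500 per well and settled 5 hr at 37 C, 5% CO2, then exposed to DMSO-dissolved compounds for 17 hr. Caspase-Glo 3/7 reagent was added, and luminescence was read after 30min at room temperature.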
A short description of assay [15]: Caspase-3/7 induction in HepG2 cells by small molecules, qHTS cell viability counter screen (AID 1346981). Also: series mostly up to about 92 µM; nearly all actives have a fitted effect of over 30% in size. In a few lines:
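After a 5-hr attachment period at 37 C and 5% CO2, wild-type HepG2 cells received compounds in DMSO. Sixteen hours later CellTiter-Fluor was dispensed and the fluorescent signal quantified after a further hour.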

For assay [16], the target named is Nuclear receptor subfamily 1 group I member 2 (Homo sapiens) (UniProt O75469). Kind of assay: Human pregnane X receptor (PXR) small molecule agonists, qHTS assay (AID 1346982). Also: nearly all actives have a fitted effect of over 35% in size. Also: potency is read from the fitted curve at half-maximal effect. In a few lines:
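Tox21 qHTS; PXR-Luc HepG2; compounds pinned from DMSO; 24 hr, 37 C; ONE-Glo luciferase detection, 30 min room temperature.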

For assay [17], the target named is Cytochrome P450 2D6 (Homo sapiens) (UniProt P10635). Description: Cytochrome P450 Family 2 Subfamily D Member 6 (CYP2D6) small molecule antagonists: luciferase reporter qHTS assay (AID 1671196). Also: nearly all actives have a fitted effect of over 50% in size. Also: potency is read from the fitted curve at half-maximal effect. In a few lines: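 Room-temperature luminescent CYP2D6 activity assay: compound preincubated 10 min with enzyme–substrate mix, NADPH-initiated reaction 1 h, detection reagent 20 min before reading.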

For assay [18], the target named is Nuclear receptor subfamily 1 group I member 2 (Homo sapiens) (UniProt O75469). Description: CYP3A4 induction through human pregnane X receptor (PXR) by small molecules, qHTS assay (AID 1346984). Also: nearly all actives have a fitted effect of over 40% in size. In a few lines: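 Cells (DPX-2; HepG2 with PXR element plus CYP3A4-promoter luciferase) settled 5hr, then were treated 24hr at 37C. A 3hr, 3uM-final Luciferin-IPA step preceded luminescence measurement with One-Glo.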

Assay [19] shares this target. Kind of assay: Human pregnane X receptor (PXR) activation by small molecules, qHTS assay (AID 1346985). Also: nearly all actives have a fitted effect of over 40% in size. The method, boiled down:
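DPX-2 cells (HepG2 co-transfected with a PXR response element and a CYP3A4-promoter luciferase construct) were seeded at 2,000 per well, rested 5 hr at 37C, then exposed to DMSO-dissolved compounds for 24 hr. Activation was read as luciferase luminescence.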

Where “and” joins values, the source holds several entries; their conditions need not be identical. Equal entries are not always repeated. Inconclusive results are not listed. Where a structure was tested more than once in an assay, its records may differ in their call. Calls of active or inactive are those of the source. Unless noted, calls follow the shape of the dose curve; as a rule, active = well fitted curve in the direction sought with a large enough effect in the repeat runs; inconclusive = weak or mixed curves; inactive = no such curve, though single readings can be large; an effect the other way counts as inactive or inconclusive.

Chain of Nuclear receptor subfamily 1 group I member 2 (Homo sapiens) (O75469 whole entry, looked up): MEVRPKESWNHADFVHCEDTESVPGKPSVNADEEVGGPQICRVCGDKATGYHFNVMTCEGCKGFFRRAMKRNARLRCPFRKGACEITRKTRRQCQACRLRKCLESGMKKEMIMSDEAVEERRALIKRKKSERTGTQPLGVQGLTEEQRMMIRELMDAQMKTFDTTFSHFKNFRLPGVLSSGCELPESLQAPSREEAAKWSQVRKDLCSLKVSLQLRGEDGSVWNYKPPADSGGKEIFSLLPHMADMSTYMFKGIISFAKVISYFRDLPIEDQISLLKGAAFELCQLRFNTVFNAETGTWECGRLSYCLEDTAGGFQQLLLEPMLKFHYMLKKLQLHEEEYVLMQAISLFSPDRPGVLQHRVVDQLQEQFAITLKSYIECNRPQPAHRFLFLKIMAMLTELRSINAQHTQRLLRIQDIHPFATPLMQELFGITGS
Chain of Cytochrome P450 2D6 (Homo sapiens) (P10635 whole entry, looked up): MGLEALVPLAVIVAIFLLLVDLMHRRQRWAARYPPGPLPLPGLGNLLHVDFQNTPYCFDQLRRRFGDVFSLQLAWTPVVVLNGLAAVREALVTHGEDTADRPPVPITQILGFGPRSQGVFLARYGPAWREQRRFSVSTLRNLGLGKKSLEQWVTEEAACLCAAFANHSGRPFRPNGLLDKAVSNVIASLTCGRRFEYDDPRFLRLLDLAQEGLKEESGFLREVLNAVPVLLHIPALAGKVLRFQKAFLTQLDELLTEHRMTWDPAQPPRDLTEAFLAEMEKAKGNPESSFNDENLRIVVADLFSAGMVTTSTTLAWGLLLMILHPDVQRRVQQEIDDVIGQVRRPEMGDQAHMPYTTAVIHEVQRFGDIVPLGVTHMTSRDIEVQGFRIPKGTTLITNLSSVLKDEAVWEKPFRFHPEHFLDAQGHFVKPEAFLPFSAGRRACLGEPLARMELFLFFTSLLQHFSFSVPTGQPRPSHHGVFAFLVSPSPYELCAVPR
Chain of Progesterone receptor (Homo sapiens) (P06401 whole entry, looked up): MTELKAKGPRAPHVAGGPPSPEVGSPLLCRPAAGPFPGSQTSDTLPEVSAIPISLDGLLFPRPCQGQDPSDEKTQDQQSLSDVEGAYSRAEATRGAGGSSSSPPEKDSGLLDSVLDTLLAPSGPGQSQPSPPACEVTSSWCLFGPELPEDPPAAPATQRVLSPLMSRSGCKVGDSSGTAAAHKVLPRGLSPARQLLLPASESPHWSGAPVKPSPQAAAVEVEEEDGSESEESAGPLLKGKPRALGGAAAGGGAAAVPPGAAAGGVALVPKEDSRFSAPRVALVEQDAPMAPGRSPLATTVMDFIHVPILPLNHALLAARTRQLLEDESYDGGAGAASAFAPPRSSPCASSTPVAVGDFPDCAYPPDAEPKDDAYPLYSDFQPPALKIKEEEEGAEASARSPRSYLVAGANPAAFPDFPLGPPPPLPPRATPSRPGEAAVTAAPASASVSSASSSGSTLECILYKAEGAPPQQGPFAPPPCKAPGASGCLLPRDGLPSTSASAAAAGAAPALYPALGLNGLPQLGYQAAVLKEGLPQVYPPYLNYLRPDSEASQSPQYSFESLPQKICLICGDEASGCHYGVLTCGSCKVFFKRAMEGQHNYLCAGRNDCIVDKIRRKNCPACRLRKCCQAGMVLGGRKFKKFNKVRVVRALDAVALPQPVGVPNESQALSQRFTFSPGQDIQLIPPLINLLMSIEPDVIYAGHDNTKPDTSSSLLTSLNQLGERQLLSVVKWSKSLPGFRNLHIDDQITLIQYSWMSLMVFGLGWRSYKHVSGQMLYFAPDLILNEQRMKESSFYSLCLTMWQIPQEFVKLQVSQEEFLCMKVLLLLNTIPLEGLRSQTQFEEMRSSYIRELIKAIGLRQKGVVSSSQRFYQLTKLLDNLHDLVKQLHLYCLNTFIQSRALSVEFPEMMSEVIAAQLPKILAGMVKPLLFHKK
Chain of Thyrotropin-releasing hormone receptor (Homo sapiens) (P34981 whole entry, looked up): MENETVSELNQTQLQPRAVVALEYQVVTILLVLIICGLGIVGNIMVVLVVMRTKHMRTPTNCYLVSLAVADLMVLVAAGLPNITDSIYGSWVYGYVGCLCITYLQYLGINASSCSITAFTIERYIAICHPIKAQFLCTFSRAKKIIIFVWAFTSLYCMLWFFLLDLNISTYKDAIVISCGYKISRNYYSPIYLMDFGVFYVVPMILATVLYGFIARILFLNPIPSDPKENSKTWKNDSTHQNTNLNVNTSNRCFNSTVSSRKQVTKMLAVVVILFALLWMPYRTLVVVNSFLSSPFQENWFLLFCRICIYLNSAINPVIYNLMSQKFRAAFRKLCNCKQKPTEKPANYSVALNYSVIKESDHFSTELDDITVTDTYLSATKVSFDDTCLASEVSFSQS
Chain of Thyrotropin receptor (Homo sapiens) (P16473 whole entry, looked up): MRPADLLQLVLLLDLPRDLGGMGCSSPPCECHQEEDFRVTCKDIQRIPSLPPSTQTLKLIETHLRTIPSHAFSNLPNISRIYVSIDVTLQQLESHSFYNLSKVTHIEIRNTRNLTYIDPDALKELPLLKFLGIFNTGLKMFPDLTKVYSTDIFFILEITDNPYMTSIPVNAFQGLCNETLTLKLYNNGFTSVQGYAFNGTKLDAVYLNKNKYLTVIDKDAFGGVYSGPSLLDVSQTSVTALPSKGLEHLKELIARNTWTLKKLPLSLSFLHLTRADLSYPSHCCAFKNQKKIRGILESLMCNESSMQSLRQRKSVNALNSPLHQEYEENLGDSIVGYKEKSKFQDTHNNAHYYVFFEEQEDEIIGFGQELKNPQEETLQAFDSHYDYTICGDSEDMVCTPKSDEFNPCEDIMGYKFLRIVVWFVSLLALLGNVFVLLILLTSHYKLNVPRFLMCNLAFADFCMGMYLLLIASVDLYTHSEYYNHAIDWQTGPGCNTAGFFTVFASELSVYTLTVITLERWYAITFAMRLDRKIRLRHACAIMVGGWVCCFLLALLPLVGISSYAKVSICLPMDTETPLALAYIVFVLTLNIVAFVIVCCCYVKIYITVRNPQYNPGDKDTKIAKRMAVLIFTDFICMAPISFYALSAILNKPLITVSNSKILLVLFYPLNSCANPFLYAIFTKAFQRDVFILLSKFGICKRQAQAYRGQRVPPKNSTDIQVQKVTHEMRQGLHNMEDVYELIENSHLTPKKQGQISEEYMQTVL

Consider `C1CNCCN1`, for which the compound was classed as inactive in [1], in assay [8], in [9] and in [14]. Besides, the Potency result in [2], in assay [3], in assay [4], in assay [5], in assay [6] and in assay [7] was “inactive” each time. Besides, the Potency entry in assay [10], in assay [11], in [12], in [15] and in [16] was “inactive” each time. The Potency is 44.6 µM (active) and inactive in [13]; 32.6 µM (active) and inactive and 2.03 µM (active) in [17].
With `COCCOCCOC`, the result in [1], in assay [8], in assay [9] and in assay [14] was inactive. In addition, the Potency entry in assay [2], in assay [3], in assay [4], in assay [5], in assay [6] and in assay [7] was “inactive” each time. Moreover, the Potency entry in assay [10], in assay [11], in [12], in assay [13] and in [17] was “inactive” in each case. Further, the Potency in assay [16] is 61.3 µM (active) and inactive.
Consider `CCCCCCCCOc1ccc(C(=O)c2ccccc2)c(O)c1`, for which the call in assay [1], in [8], in assay [9] and in [14] was inactive. Moreover, the Potency entry in assay [2], in assay [3], in assay [4], in [5], in assay [6] and in assay [7] was “inactive” each time. For the same compound, the Potency entry in assay [10], in assay [12], in [13], in [16], in assay [18] and in assay [19] was “inactive” in each case. Further, in assay [17], the Potency entry is “inactive”.
For the compound `NC(=O)N/N=C/c1ccc([N+](=O)[O-])o1`, the call in [1], in assay [8], in [9] and in [14] was inactive. The Potency result in assay [2] is “inactive and 61.1 µM (active)”; in [13] it was “inactive and 42.4 µM (active) and 29.8 µM (active)”; in assay [16], “inactive and 7.7 µM (active)”. The Potency result in assay [3], in [4], in [5], in [6], in [7] and in assay [10] was “inactive” in each case. The Potency result in assay [12], in [18] and in [17] was “inactive” throughout.
Turning to `C=CC(=O)NC(C)(C)CS(=O)(=O)O`, the compound was called inactive in assay [1], in [8] and in assay [14]. The Potency entry in assay [2], in [3], in assay [4], in assay [5], in assay [6] and in assay [7] was “inactive” in each case. The Potency result in assay [11], in [12], in assay [13], in [15] and in [16] was “inactive” each time. Also, in [17], the Potency was 49.2 µM (active) and inactive.
In the case of `N[C@@H](Cc1c[nH]c2ccccc12)C(=O)O`, the compound was called inactive in assay [1], in [8], in [9] and in assay [14]. Moreover, the Potency result in assay [2], in assay [3], in assay [4], in assay [5], in [6] and in assay [7] was “inactive” in each case. Also, the Potency result in assay [10], in assay [11], in assay [12], in assay [13] and in assay [16] was “inactive” in each case. The Potency in assay [17] was 35.6 µM (active) and inactive.
Take `CCCCCCCCCCCCCC(=O)OC(C)C`: the outcome in assay [1], in [8] and in assay [14] was inactive. Further, the Potency entry in assay [2], in assay [3], in [4], in assay [5], in [6] and in assay [7] was “inactive” in each case. For the same compound, the Potency result in [11], in assay [12], in assay [13], in [15], in assay [16] and in [18] was “inactive” throughout. In addition, the Potency result in assay [19] and in [17] was “inactive” in each case.

The values are drawn from PubChem BioAssay (Tox21).
